Results published in the supplement of paper PMC8728848.
This excerpt belongs to a sample that is enriched for the strongest signals.

Key:
Assay in all cases: glycan array binding signal (z-score within array); higher = stronger binding
Settings in all cases: glycan notation: IUPAC condensed, linker removed
Fuc(a1-2)Gal = target: Fuc(a1-2)Gal
Summary of the method: (§1)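 The Consortium for Functional Glycomics database supplied 3228 glycan arrays, of which those lacking an available protein sequence were dropped. The binding signal, a within-array Z-score, was averaged across arrays of the same protein sequence and across linkers. Negative scores can be read as non-binding.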

[1] = target: Fuc(a1-2)Gal(b1-3)GalNAc(b1-4)[Neu5Ac(a2-3)]Gal(b1-4)Glc
Summary of the method: as §1

[2] = target: Fuc(a1-2)Gal(b1-3)GlcNAc(b1-3)[Neu5Ac(a2-6)Gal(b1-4)GlcNAc(b1-6)]Gal(b1-4)Glc
Summary of the method: as §1

[3] = target: Fuc(a1-2)[Gal(a1-3)]Gal(b1-3)GlcNAc
Summary of the method: as §1

[4] = target: Fuc(a1-2)[Gal(a1-3)]Gal(b1-4)[Fuc(a1-3)]Glc
Summary of the method: as §1

[5] = target: Fuc(a1-2)[Gal(a1-3)]Gal(b1-4)[Fuc(a1-3)]GlcNAc(b1-3)GalNAc
Summary of the method: as §1

[6] = target: Fuc(a1-3)[Gal(b1-4)]Glc6S
Summary of the method: as §1

[7] = target: Fuc(a1-3)[Gal3S(b1-4)]Glc
Summary of the method: as §1

[8] = target: Gal(a1-3)[Gal(a1-4)]Gal(b1-4)GlcNAc
Summary of the method: as §1

[9] = target: Gal(a1-4)Gal(b1-4)GlcNAc(b1-2)Man(a1-3)[Gal(a1-4)Gal(b1-4)GlcNAc(b1-2)Man(a1-6)]Man(b1-4)GlcNAc(b1-4)GlcNAc
Summary of the method: as §1

Gal(b1-2)Gal = target: Gal(b1-2)Gal
Summary of the method: as §1

[10] = target: Gal(b1-3)GlcNAc(b1-3)Gal(b1-4)GlcNAc(b1-2)Man(a1-3)[Gal(b1-3)GlcNAc(b1-3)Gal(b1-4)GlcNAc(b1-2)Man(a1-6)]Man(b1-4)GlcNAc(b1-4)GlcNAc
Summary of the method: as §1

Gal(b1-4)Glc = target: Gal(b1-4)Glc
Summary of the method: as §1

[11] = target: Gal(b1-4)GlcNAc(b1-2)[Gal(b1-4)GlcNAc(b1-4)]Man(a1-3)[GlcNAc(b1-4)][Gal(b1-4)GlcNAc(b1-2)[Gal(b1-4)GlcNAc(b1-6)]Man(a1-6)]Man(b1-4)GlcNAc(b1-4)GlcNAc
Summary of the method: as §1

[12] = target: Gal(b1-4)GlcNAc(b1-3)Gal(b1-4)GlcNAc(b1-3)Gal(b1-4)GlcNAc(b1-3)Gal(b1-4)GlcNAc(b1-3)Gal(b1-4)GlcNAc(b1-2)[Gal(b1-4)GlcNAc(b1-3)Gal(b1-4)GlcNAc(b1-3)Gal(b1-4)GlcNAc(b1-3)Gal(b1-4)GlcNAc(b1-3)Gal(b1-4)GlcNAc(b1-6)]Man(a1-6)[Gal(b1-4)GlcNAc(b1-3)Gal(b1-4)GlcNAc(b1-3)Gal(b1-4)GlcNAc(b1-3)Gal(b1-4)GlcNAc(b1-3)Gal(b1-4)GlcNAc(b1-2)Man(a1-3)]Man(b1-4)GlcNAc(b1-4)[Fuc(a1-6)]GlcNAc
Summary of the method: as §1

[13] = target: Gal(b1-4)GlcNAc(b1-3)Gal(b1-4)GlcNAc(b1-3)Gal(b1-4)GlcNAc(b1-3)Gal(b1-4)GlcNAc(b1-3)Gal(b1-4)GlcNAc(b1-3)Gal(b1-4)GlcNAc(b1-2)Man(a1-3)[Gal(b1-4)GlcNAc(b1-3)Gal(b1-4)GlcNAc(b1-3)Gal(b1-4)GlcNAc(b1-3)Gal(b1-4)GlcNAc(b1-3)Gal(b1-4)GlcNAc(b1-3)Gal(b1-4)GlcNAc(b1-2)Man(a1-6)]Man(b1-4)GlcNAc(b1-4)GlcNAc
Summary of the method: as §1

Gal3S(b1-4)Glc6S = target: Gal3S(b1-4)Glc6S
Summary of the method: as §1

Gal3S6S(b1-4)GlcNAc = target: Gal3S6S(b1-4)GlcNAc
Summary of the method: as §1

Gal3S6S(b1-4)GlcNAc6S = target: Gal3S6S(b1-4)GlcNAc6S
Summary of the method: as §1

[14] = target: GalNAc(a1-3)GalNAc(b1-3)Gal(a1-4)Gal(b1-4)Glc
Summary of the method: as §1

GalNAc(b1-3)GlcNAc = target: GalNAc(b1-3)GlcNAc
Summary of the method: as §1

GalNAc(b1-4)Gal(b1-4)Glc = target: GalNAc(b1-4)Gal(b1-4)Glc
Summary of the method: as §1

[15] = target: GalNAc(b1-4)GlcNAc(b1-3)GalNAc(b1-4)GlcNAc
Summary of the method: as §1

Glc(a1-6)Glc(a1-6)Glc = target: Glc(a1-6)Glc(a1-6)Glc
Summary of the method: as §1

GlcNAc(b1-3)Fuc = target: GlcNAc(b1-3)Fuc
Summary of the method: as §1

[16] = target: GlcNAc(b1-3)Gal(b1-4)GlcNAc(b1-3)Gal(b1-4)GlcNAc(b1-2)Man(a1-3)[GlcNAc(b1-3)Gal(b1-4)GlcNAc(b1-3)Gal(b1-4)GlcNAc(b1-2)Man(a1-6)]Man(b1-4)GlcNAc(b1-4)[Fuc(a1-6)]GlcNAc
Summary of the method: as §1

[17] = target: GlcNAc(b1-3)Gal(b1-4)GlcNAc(b1-3)Gal(b1-4)GlcNAc(b1-3)Gal(b1-4)GlcNAc(b1-3)Gal(b1-4)GlcNAc(b1-2)Man(a1-3)[GlcNAc(b1-3)Gal(b1-4)GlcNAc(b1-3)Gal(b1-4)GlcNAc(b1-3)Gal(b1-4)GlcNAc(b1-3)Gal(b1-4)GlcNAc(b1-2)Man(a1-6)]Man(b1-4)GlcNAc(b1-4)[Fuc(a1-6)]GlcNAc
Summary of the method: as §1

[18] = target: GlcNAc(b1-3)Gal(b1-4)GlcNAc(b1-6)[GlcNAc(b1-3)]Gal(b1-4)GlcNAc
Summary of the method: as §1

[19] = target: GlcNAc(b1-3)[GlcNAc(b1-6)]GalNAc
Summary of the method: as §1

[20] = target: GlcNAc(b1-4)[GlcNAc(b1-6)]GalNAc
Summary of the method: as §1

[21] = target: GlcNAc6S(b1-3)Gal(b1-4)GlcNAc
Summary of the method: as §1

[22] = target: Kdn(a2-3)Gal(b1-4)[Fuc(a1-3)]GlcNAc
Summary of the method: as §1

[23] = target: Man(a1-3)[Man(a1-6)]Man(a1-6)[Man(a1-3)]Man
Summary of the method: as §1

[24] = target: Neu5Ac(a2-3)Gal(b1-3)GlcNAc6S
Summary of the method: as §1

[25] = target: Neu5Ac(a2-3)Gal(b1-4)GlcNAc(b1-2)[Neu5Ac(a2-3)Gal(b1-4)GlcNAc(b1-6)]Man(a1-6)[Neu5Ac(a2-3)Gal(b1-4)GlcNAc(b1-2)Man(a1-3)][GlcNAc(b1-4)]Man(b1-4)GlcNAc(b1-4)GlcNAc
Summary of the method: as §1

[26] = target: Neu5Ac(a2-3)Gal(b1-4)GlcNAc(b1-3)Gal(b1-4)GlcNAc(b1-6)[Gal(b1-3)]GalNAc
Summary of the method: as §1

[27] = target: Neu5Ac(a2-3)Gal(b1-4)GlcNAc(b1-6)GalNAc
Summary of the method: as §1

[28] = target: Neu5Ac(a2-6)Gal(b1-4)GlcNAc(b1-3)Gal(b1-4)GlcNAc(b1-3)Gal(b1-4)GlcNAc(b1-2)Man(a1-3)[Neu5Ac(a2-6)Gal(b1-4)GlcNAc(b1-3)Gal(b1-4)GlcNAc(b1-3)Gal(b1-4)GlcNAc(b1-2)Man(a1-6)]GalNAc
Summary of the method: as §1

[29] = target: Neu5Ac(a2-6)Gal(b1-4)GlcNAc(b1-3)[Neu5Ac(a2-6)Gal(b1-4)GlcNAc(b1-6)]GalNAc
Summary of the method: as §1

[30] = target: Neu5Ac(a2-8)Neu5Ac(a2-3)[Gal(b1-3)GalNAc(b1-4)]Gal(b1-4)Glc
Summary of the method: as §1

[31] = target: Neu5Ac(a2-8)Neu5Gc(a2-3)Gal(b1-4)GlcNAc
Summary of the method: as §1

B1: PX9961K-bvu-480-28-480 (Bacteroides vulgatus) (protein)
chain: NKIPTTMAFRTVTDVDNAVNGLYDLMSGSGYYGAAMFAYGDMKGDDMQSSEESGVCNTCYMFNHRPNSLNAGSLWGRPFYILREAWNILNAIAEGKIESGDEKKLNALKGETMAVIALCQFDLTRCFGYPYTKDKGASLGAPLIDHLVGTYENPPRSTVAQAYDFIIETLEEAVTLMSEEKNNGRMNKYAARALLARIYLYHDDNRKAFDLADQLIKDADTSGSYALYPHEKYVAAWSVEAKFGSESFFEIANSVDDTPGRDSWGYLLNWYGYQKGFVTQKYAEQMLADPGDVRGHLLEENKYAGKTVWWLYKLRGTDLKTAPLECNNVVLRLSEVYLIAAEAGCKLGGDAAVQGLGYLNEIVKRGNPDNEVTMADYTLDRVLDERSKELVGEGHRFFDLLRNGKTIVRKGGYHLPSVDEEVDWDFYKCVLPIPEDQFIFSPEMEQNPGYPKN
Fuc(a1-2)Gal
  glycan array binding signal (z-score): -0.335
[1]
  glycan array binding signal (z-score): -0.817
[2]
  glycan array binding signal (z-score): -0.084
[3]
  glycan array binding signal (z-score): -0.605
[4]
  glycan array binding signal (z-score): 0.151
[5]
  glycan array binding signal (z-score): -0.75
[6]
  glycan array binding signal (z-score): 0.583
[7]
  glycan array binding signal (z-score): 0.709
[8]
  glycan array binding signal (z-score): 3.09
[9]
  glycan array binding signal (z-score): 1.47
Gal(b1-2)Gal
  glycan array binding signal (z-score): 0.817
[10]
  glycan array binding signal (z-score): 0.157
Gal(b1-4)Glc
  glycan array binding signal (z-score): -0.177
[11]
  glycan array binding signal (z-score): 0.328
[12]
  glycan array binding signal (z-score): 1.61
[13]
  glycan array binding signal (z-score): 1.2
Gal3S(b1-4)Glc6S
  glycan array binding signal (z-score): 0.273
Gal3S6S(b1-4)GlcNAc
  glycan array binding signal (z-score): 0.512
Gal3S6S(b1-4)GlcNAc6S
  glycan array binding signal (z-score): 1.05
[14]
  glycan array binding signal (z-score): -0.347
GalNAc(b1-3)GlcNAc
  glycan array binding signal (z-score): 0.085
GalNAc(b1-4)Gal(b1-4)Glc
  glycan array binding signal (z-score): 0.362
[15]
  glycan array binding signal (z-score): -0.336
Glc(a1-6)Glc(a1-6)Glc
  glycan array binding signal (z-score): -0.638
GlcNAc(b1-3)Fuc
  glycan array binding signal (z-score): 1.16
[16]
  glycan array binding signal (z-score): 1.89
[17]
  glycan array binding signal (z-score): 0.909
[18]
  glycan array binding signal (z-score): 1.77
[19]
  glycan array binding signal (z-score): -0.501
[20]
  glycan array binding signal (z-score): 0.135
[21]
  glycan array binding signal (z-score): 1.58
[22]
  glycan array binding signal (z-score): -0.426
[23]
  glycan array binding signal (z-score): 2.06
[24]
  glycan array binding signal (z-score): 0.976
[25]
  glycan array binding signal (z-score): 1.59
[26]
  glycan array binding signal (z-score): -0.074
[27]
  glycan array binding signal (z-score): -0.742
[28]
  glycan array binding signal (z-score): 1.68
[29]
  glycan array binding signal (z-score): -0.532
[30]
  glycan array binding signal (z-score): -0.283
[31]
  glycan array binding signal (z-score): 19.1
